The values that follow come from PubChem BioAssay (Tox21).

“And” between values parts separate entries of the source, which are not always exact repeats. Equal values may be shown once. Inconclusive results are not listed. The source made the active and inactive calls. Unless noted, calls come from the whole dose curve; as a rule, active = well fitted curve in the direction sought with a large enough effect in the repeat runs; inconclusive = weak or mixed curves; inactive = no such curve, though single readings can be large; an effect the other way counts as inactive or inconclusive.

For assay [1], the target named is Peroxisome proliferator-activated receptor delta (Homo sapiens) (UniProt Q03181). The experiment in a line: qHTS assay to identify small molecule agonists of the peroxisome proliferator-activated receptor delta (PPARd) signaling pathway (AID 743212; calls by dose curve). In a few lines: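 Quantitative high-throughput agonist screen in a HEK293H beta-lactamase reporter line under UAS control. Compounds in DMSO, at 37 C. Fluorescence read after 2 h with FRET substrate at room temperature.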

The nature of assay [2]: qHTS assay to identify small molecule antagonists of the peroxisome proliferator-activated receptor delta (PPARd) signaling pathway - cell viability counter screen (AID 743213). Note: nearly all actives have a fitted effect of over 50% in size. Note: potency is the fitted concentration of half-maximal effect. In a few lines:
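CellTiter-Glo was added to PPARd-bla HEK293H wells following 17 h compound treatment in the presence of 300 nM L165041. Luminescence was recorded after 30 min at room temperature.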
(qHTS replaces the single test concentration by a dilution series.)

Assay [3] deals with Peroxisome proliferator-activated receptor delta (Homo sapiens) (UniProt Q03181). The experiment in a line: qHTS assay to identify small molecule antagonists of the peroxisome proliferator-activated receptor delta (PPARd) signaling pathway (AID 743215; active = well fitted inhibition curve with a large enough effect in the signal ratio in the repeat runs, not every such curve was filed as active; the % refers to the signal ratio;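 note: cells stimulated with agonist L165041 at 300 nM final during compound exposure; series mostly up to about 62 µM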). In a few lines: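 Read-out is beta-lactamase FRET fluorescence, measured 2 h after substrate addition at room temperature. Beforehand, UAS-bla HEK293H cells carrying the PPARd reporter were exposed to compounds with L165041 at 300 nM final for 17 h at 37 C.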

A short description of assay [4]: qHTS assay to identify small molecule agonists of the farnesoid-X-receptor (FXR) signaling pathway - cell viability counter screen (AID 743218). Note: nearly all actives have a fitted effect of over 45% in size. Note: potency is the fitted concentration of half-maximal effect. In a few lines: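 HEK 293T FXR-bla cells; 5 h pre-incubation, 16 h compound exposure at 37 C; LiveBLAzer substrate 2 h RT, then CellTiter-Glo 30 min RT, luminescence.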
The nature of assay [5]: qHTS assay to identify small molecule antagonists of the farnesoid-X-receptor (FXR) signaling pathway - cell viability counter screen (AID 743221; active = well fitted cell-killing curve with a large enough effect in the repeat runs, not every such curve was filed as active; note: nearly all actives have a fitted effect of over 50% in size; note: potency is the fitted concentration of half-maximal effect). In a few lines: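 Luminescence from CellTiter-Glo measures cytotoxicity in GeneBLAzer FXR-UAS-bla HEK 293T cells. Cells were exposed to compounds with 50 uM chenodeoxycholic acid (final) for 16 h at 37 C, in wells also used for the reporter readout.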

Assay [6] addresses Vitamin D3 receptor (Homo sapiens) (UniProt P11473). The assay is described as follows: qHTS assay to identify small molecule agonists of the vitamin D receptor (VDR) signaling pathway (AID 743222; calls by dose curve). In a few lines:
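VDR-bla cells, 2,000/well; 4 h preincubation 37C; cpd (DMSO) 16 h; LiveBLAzer B/G substrate 2 h RT; fluorescence intensity read.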

Assay [7] shares this target. The assay is described as follows: qHTS assay to identify small molecule antagonists of the vitamin D receptor (VDR) signaling pathway (AID 743223; active = well fitted inhibition curve with a large enough effect in the signal ratio in the repeat runs, not every such curve was filed as active; the % refers to the signal ratio). In a few lines: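 Antagonist mode uses 1alpha,25-dihydroxyvitamin D3 at 3 nM final as stimulus. VDR-bla cells receive compounds in DMSO, incubate 16 h at 37C, then a beta-lactamase FRET substrate for 2 h at room temperature before fluorescence measurement.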

A short description of assay [8]: qHTS assay to identify small molecule agonists of the vitamin D receptor (VDR) signaling pathway - cell viability counter screen (AID 743224). Note: nearly all actives have a fitted effect of over 50% in size. Note: potency is the fitted concentration of half-maximal effect. In a few lines:
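Luminescence from CellTiter-Glo, read after 30 min at room temperature, reports viability of VDR-bla cells treated with compounds for 16 h at 37C in the wells used for the beta-lactamase FRET read.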

Assay [9] deals with Bile acid receptor (Homo sapiens) (UniProt Q96RI1). The assay is described as follows: qHTS assay to identify small molecule antagonists of the farnesoid-X-receptor (FXR) signaling pathway (AID 743217; active = well fitted inhibition curve with a large enough effect in the signal ratio in the repeat runs, not every such curve was filed as active; the % refers to the signal ratio). In a few lines:
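HEK 293T FXR-UAS-bla, 5000 cells/well; compound + CDCA 50 uM final; 16 h, 37 °C; B/G FRET substrate 2 h RT; fluorescence.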

Assay [10] has the same target. The experiment in a line: qHTS assay to identify small molecule agonists of the farnesoid-X-receptor (FXR) signaling pathway (AID 743220; active = well fitted activation curve with a large enough effect in the signal ratio in the repeat runs, not every such curve was filed as active; the % refers to the signal ratio; note: potency is the fitted concentration of half-maximal effect). In a few lines: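 Beta-lactamase reporter under UAS control in GeneBLAzer FXR HEK 293T cells (5000/well) measured with LiveBLAzer FRET substrate after 2 h at room temperature. Compound exposure lasted 16 h at 37C.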

Bile acid receptor (Homo sapiens), sequence (Q96RI1 whole entry, looked up): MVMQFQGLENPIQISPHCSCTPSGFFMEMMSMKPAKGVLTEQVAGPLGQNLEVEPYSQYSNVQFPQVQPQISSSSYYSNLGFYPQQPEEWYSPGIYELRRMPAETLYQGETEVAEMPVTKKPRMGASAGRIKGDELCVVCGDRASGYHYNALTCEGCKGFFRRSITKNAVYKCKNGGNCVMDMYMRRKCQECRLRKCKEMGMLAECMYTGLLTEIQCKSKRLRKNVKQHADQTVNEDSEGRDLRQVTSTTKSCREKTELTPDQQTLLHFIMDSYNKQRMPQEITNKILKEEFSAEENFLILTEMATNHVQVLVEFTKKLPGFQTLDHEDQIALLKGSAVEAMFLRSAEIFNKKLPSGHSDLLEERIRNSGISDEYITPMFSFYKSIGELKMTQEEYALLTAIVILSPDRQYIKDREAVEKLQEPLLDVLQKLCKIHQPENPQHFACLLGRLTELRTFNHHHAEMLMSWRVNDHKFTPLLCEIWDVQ
Peroxisome proliferator-activated receptor delta (Homo sapiens), sequence (Q03181 whole entry, looked up): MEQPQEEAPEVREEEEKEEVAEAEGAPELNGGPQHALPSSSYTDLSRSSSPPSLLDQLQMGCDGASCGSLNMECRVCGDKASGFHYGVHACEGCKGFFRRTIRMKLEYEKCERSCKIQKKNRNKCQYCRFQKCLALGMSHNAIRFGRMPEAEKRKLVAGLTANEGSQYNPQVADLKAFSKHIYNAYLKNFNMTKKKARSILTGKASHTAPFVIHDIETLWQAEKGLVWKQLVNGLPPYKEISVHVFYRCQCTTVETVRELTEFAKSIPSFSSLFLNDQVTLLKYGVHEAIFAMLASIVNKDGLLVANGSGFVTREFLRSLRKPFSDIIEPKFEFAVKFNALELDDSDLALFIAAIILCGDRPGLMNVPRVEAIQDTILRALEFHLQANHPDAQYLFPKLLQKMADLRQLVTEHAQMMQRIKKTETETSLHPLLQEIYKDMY
Vitamin D3 receptor (Homo sapiens), sequence (P11473 whole entry, looked up): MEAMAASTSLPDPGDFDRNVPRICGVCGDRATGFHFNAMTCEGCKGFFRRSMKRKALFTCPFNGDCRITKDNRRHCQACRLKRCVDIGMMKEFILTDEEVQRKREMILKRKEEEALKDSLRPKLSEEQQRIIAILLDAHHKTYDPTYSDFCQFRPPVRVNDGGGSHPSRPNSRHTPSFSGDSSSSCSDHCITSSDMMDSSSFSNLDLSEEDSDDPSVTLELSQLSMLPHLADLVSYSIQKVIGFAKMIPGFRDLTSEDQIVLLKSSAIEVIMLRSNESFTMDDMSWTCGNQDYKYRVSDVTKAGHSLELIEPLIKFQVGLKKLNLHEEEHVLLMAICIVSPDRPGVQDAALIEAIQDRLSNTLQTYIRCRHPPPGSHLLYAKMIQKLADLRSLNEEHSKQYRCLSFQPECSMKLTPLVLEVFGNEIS

With `CC(C)=CCC/C(C)=C/C=O`, the Potency result in assay [1], in assay [2], in assay [3], in assay [4], in [5] and in assay [7] was “inactive” each time. In [8], the Potency entry was “inactive”. Besides, the molecule was classed as inactive in assay [6].

Regarding `CCCOCC(C)O` (configuration not stated), the Potency entry in assay [1], in assay [2], in [3], in assay [4], in [5] and in assay [7] was “inactive” in each case. Further, the Potency entry in [8] was “inactive”. Moreover, in assay [6], the call was inactive.

On to `Cc1ccccc1Cl`, for which the Potency result in [1], in assay [2], in [3], in assay [9], in [4] and in assay [10] was “inactive” in each case. In addition, the Potency entry in [5], in [7] and in [8] was “inactive” each time. Moreover, the result in assay [6] was inactive.

On to `OCc1ccc(Cl)cc1Cl`, for which the Potency result in assay [1], in [2], in [3], in [9], in assay [4] and in assay [5] was “inactive” each time. Also, the Potency entry in assay [7] and in assay [8] was “inactive” throughout. In addition, the call in [6] was inactive.

With `Cc1cc(CC(=O)O)n(C)c1C(=O)c1ccc(Cl)cc1`, the Potency result in assay [1], in assay [2], in assay [3], in assay [9], in assay [4] and in assay [10] was “inactive” each time. Also, the Potency entry in assay [5], in assay [7] and in [8] was “inactive” in each case. The molecule was called inactive in assay [6].

As to `CC(COCC(C)OC(=O)c1ccccc1)OC(=O)c1ccccc1` (configuration not stated), the Potency entry in [1], in assay [2], in [3], in [9], in assay [4] and in assay [10] was “inactive” throughout. In addition, the Potency entry in assay [5], in assay [7] and in assay [8] was “inactive” each time. Moreover, the call in assay [6] was inactive.

Take `Nc1nc(N)c2nc(-c3ccccc3)c(N)nc2n1`: the Potency in assay [10] was 49.5 µM (active) and 21.1 µM (active).

`Cc1ccncc1`: the Potency result in [2], in assay [4], in assay [5], in assay [7] and in assay [8] was “inactive” each time. Moreover, the molecule was called inactive in assay [6].

Turning to `CC(CN1c2ccccc2Sc2ccccc21)N(C)C` (configuration not stated), the Potency in assay [2] is 49.5 µM (active) and 24.5 µM (active); in assay [4], 49.5 µM (active) and 27.5 µM (active); in assay [5], 49.5 µM (active); in assay [8] it was 49.5 µM (active) and 43.6 µM (active).

`OCCOCCOCCOCCOCCO`: the Potency result in [2], in [4], in [5], in assay [7] and in assay [8] was “inactive” each time. For the same molecule, in assay [6], the molecule was called inactive.

Take `O=C(O)Cc1c[nH]c2ccccc12`: the Potency result in assay [2], in assay [9], in assay [4], in assay [10], in assay [5] and in assay [7] was “inactive” in each case. In addition, the Potency result in assay [8] was “inactive”. In addition, the molecule was classed as inactive in [6].

As for `CC/C(C)=N/O`, the Potency result in assay [2], in [4], in assay [5], in assay [7] and in assay [8] was “inactive” in each case. In assay [6], the call was inactive.

With `CC1(C)[C@@H](O[C@H]2O[C@H](C(=O)O)[C@@H](O)[C@H](O)[C@H]2O[C@@H]2O[C@H](C(=O)O)[C@@H](O)[C@H](O)[C@H]2O)CC[C@]2(C)[C@H]3C(=O)C=C4[C@@H]5C[C@@](C)(C(=O)O)CC[C@]5(C)CC[C@@]4(C)[C@]3(C)CC[C@@H]12`, the Potency entry in assay [2], in assay [4], in assay [5], in [7] and in [8] was “inactive” throughout. Besides, the call in assay [6] was inactive.

Consider `C=C(C)CC(C)(C)C`, for which the Potency entry in assay [2], in assay [9], in [4], in [10], in [5] and in assay [7] was “inactive” in each case. Moreover, the Potency result in [8] is “inactive”. Also, the outcome in assay [6] was inactive.

Regarding `CCCCC(=O)O`, the Potency entry in assay [2], in assay [9], in [4], in assay [10], in assay [5] and in [7] was “inactive” each time. In addition, the Potency result in assay [8] was “inactive”. The call in assay [6] was inactive.

For `O=c1c(O)c(-c2ccc(O)c(O)c2)oc2cc(O)cc(O)c12`, the Potency entry in assay [2], in assay [4], in assay [5], in assay [7] and in assay [8] was “inactive” each time. For the same molecule, the result in assay [6] was inactive.

For the molecule `O=C1C(N(CO)C(=O)NCO)N(CO)C(=O)N1CO` (configuration not stated), the Potency entry in assay [2], in assay [4], in assay [5], in [7] and in assay [8] was “inactive” in each case. Moreover, the call in assay [6] was inactive.

On to `O=[N+]([O-])c1cc(C(F)(F)F)ccc1Cl`, for which the Potency result in assay [2], in [4], in assay [5] and in assay [8] was “inactive” in each case.

Consider `NC(N)=S`, for which the Potency entry in assay [2], in assay [9], in assay [4], in assay [10], in assay [5] and in assay [7] was “inactive” in each case. The Potency entry in [8] was “inactive”. For the same molecule, the molecule was classed as inactive in assay [6].

Take `CC[N+](CC)(CC(=O)Nc1c(C)cccc1C)Cc1ccccc1`: the Potency entry in [2], in [4], in [5] and in assay [8] was “inactive” each time.

With `CC1(C)C(=O)N(Cl)C(=O)N1Cl`, the Potency entry in [2], in [4], in assay [5], in assay [7] and in assay [8] was “inactive” throughout. Moreover, in assay [6], the call was inactive.
